From PubChem BioAssay AID371 (SRMLSC, 2006)
Among all 3,300 compounds or so, about 280 (8.5%) were called active.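 Rule for the calls: active = mean growth inhibition over the two runs of 50% or more; inactive = mean growth inhibition under 50%.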 The full list was thinned out, with actives kept by preference.

Experiment: A549 NSCLC cell proliferation inhibitors – ATP luminescence, human non-small cell lung line, primary screen (AID 371);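 note: compound exposure lasted 72 h before the ATP read; 0% = untreated cell signal and 100% = no luminescence left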
Conditions: at 10 µM, stronger effect = higher value

| SMILES | growth inhibition |
| --- | --- |
| Cc1ccc(S(=O)(=O)N(CC(O)CN(C)C)c2ccccc2)cc1 (stereo unspecified) | 5.21% (inactive) |
| COc1ccccc1C(=O)NCC(=O)n1nc(C)cc1C | 4.23% (inactive) |
| Cc1cc(=O)[nH]c(COc2ccccc2)n1 | 6.76% (inactive) |
| CC(=O)Oc1ccc2c(C)cc(=O)[nH]c2c1 | 10.7% (inactive) |
| COc1cc(S(=O)(=O)N2CCN(C)CC2)c(OC)cc1Br | 6.26% (inactive) |
| Cc1cc(=O)oc(C)c1C(=O)NCCN1CCOCC1 | -2.84% (inactive) |
| CCOC(=O)c1[nH]c2ccccc2c1N=CN(CC)CC | 1.27% (inactive) |
| CCC1=Nc2ccccc2NC2=C1C(=O)CCC2 | 1% (inactive) |
| Cc1cccc(CN2CCN(C(c3ccccc3)c3ccc(Cl)cc3)CC2)c1 (stereo unspecified) | 3.35% (inactive) |
| N#CC1=C(SCC(=O)c2ccccc2)NC2=C(C(=O)CCC2)C1c1ccco1 (stereo unspecified) | 69% (active) |
| COc1cccc(NC(=O)CSC2=C(C#N)C(c3ccco3)C3=C(CCCC3=O)N2)c1 (stereo unspecified) | 60.1% (active) |
| Cc1ccc(-c2nn(CCC(=O)NCC3CCCO3)c(=O)c3ccccc23)cc1 (stereo unspecified) | 17.4% (inactive) |
| CN1CCN(C2=Nc3cc(Cl)ccc3Nc3ccccc32)CC1 | 26% (inactive) |
| CC1(C)Cc2ccccc2-c2c1c(=O)n(-c1ccccc1)c1nnnn21 | 3.31% (inactive) |
| CCCCOc1ccccc1C(=O)NCCCC(=O)O | -2.38% (inactive) |
| CCCCOc1ccc(CSC(CC(=O)O)C(=O)O)cc1 (stereo unspecified) | -2.76% (inactive) |
| Nc1nnnn1/N=C/c1ccccn1 | 3.3% (inactive) |
| COc1ccccc1-n1c(=O)c2c3c(sc2n2c(SC)nnc12)CCC3 | 6.85% (inactive) |
| Cc1nc2c(=O)n(C)c(=O)[nH]c2n1Cc1ccccc1 | 8.92% (inactive) |
| Cc1cc(=O)n(CCC(=O)O)c2ccccc12 | 0.16% (inactive) |
| CCCCCOc1ccc(C(=O)NCC(=O)NCC(=O)OCC)cc1 | 36.1% (inactive) |
| CCCC(=O)Nn1cnc2c(c1=O)C1(CCCC1)Cc1ccccc1-2 | 5.85% (inactive) |
| C=CCn1c(SCC#N)nc2c(c1=O)C(C)(C)Cc1ccccc1-2 | 28.8% (inactive) |
| CC(CN1c2ccccc2Sc2ccccc21)N(C)C (stereo unspecified) | 25.9% (inactive) |

| SMILES | growth inhibition |
| --- | --- |
| Cc1ccc(/C(O)=C2/C(=O)C(=O)N(Cc3ccco3)C2c2cccs2)cc1 (stereo unspecified) | -0.53% (inactive) |
| NC(=O)/C(=N\O)c1ccccc1 | 2.31% (inactive) |
| Cc1c(CCC#N)c(N2CCN(C3CCCCC3)CC2)n2c(nc3ccccc32)c1C#N | 89.1% (active) |
| Cc1ccc2[nH]c3c(c2c1)CN(C(=O)CN1CC(C)OC(C)C1)CC3 (stereo unspecified) | 3.04% (inactive) |
| CCOC(=O)C1/C(=N\O)CC(C)(O)C(C(=O)OCC)C1c1ccc(OC)c(OC)c1 (stereo unspecified) | 2.33% (inactive) |
| CCOC(=O)CC1=C(C(=O)OCC)C(c2cc(OC)c(OC)cc2OC)C(C#N)=C(N)O1 (stereo unspecified) | -5.45% (inactive) |
| CCN(CC)C(=O)CSc1nc2ccccc2c(=O)n1CC1CCCCC1 | 59.2% (active) |
| O=C(NCCCNCc1ccccc1)/C(=N\O)c1ccccc1 | 1.98% (inactive) |
| CCCCCCn1c(C(C)O)nc2ccccc21 (stereo unspecified) | 15.7% (inactive) |
| Cc1cc2ccccc2cc(C)c1=O | 9.2% (inactive) |
| O=C1CCCN1c1ccc(S(=O)(=O)NCc2ccco2)cc1 | 0.41% (inactive) |
| CCOC(=O)N1CCN(c2ncnc3c2[nH]c2ccc(OC)cc23)CC1 | 28.5% (inactive) |
| COc1ccc(Oc2nc3c(c(=O)n(C)c(=O)n3C)n2Cc2cccc(OC)c2)cc1 | 27.7% (inactive) |
| CCCCCCCCCCCCCCCC(O)C(N)CO (stereo unspecified) | 94.3% (active) |
| CCOC(=O)CSC1=C(C#N)C(c2ccc3c(c2)OCO3)CC(=O)N1 (stereo unspecified) | 49.8% (inactive) |
| c1ccc(-n2c(Cc3cccnc3)nc3cnccc32)cc1 | -4.36% (inactive) |
| CCCCOc1ccc(C(=O)NCC(=O)NCC(=O)OCC)cc1 | 40.7% (inactive) |
| COc1ccc(C2C(C#N)=C(N)SC(N)=C2C#N)cc1OC | 2.23% (inactive) |
| O=C(NCCCN1CCOCC1)C1(c2ccccc2)CCOCC1 | 2.07% (inactive) |
| COc1ccc(CCCNC(=O)CC#N)cc1OC | 0.39% (inactive) |
| Cc1cc(O)ccc1-c1cnc2ccccc2n1 | 13% (inactive) |
| CCC(NC(=O)Nc1nccs1)(C(F)(F)F)C(F)(F)F | 2.27% (inactive) |
| C=CCOn1c(=O)c(-c2ccc(OC)cc2)[n+]([O-])c2ccccc21 | 0.35% (inactive) |
| CCOC(=O)c1oc2cc(O)cc(C)c2c(=O)c1-c1cscn1 | 4.18% (inactive) |

| SMILES | growth inhibition |
| --- | --- |
| CCn1cc(C(=O)NCCc2ccccc2)c(=O)c2cc(F)c(N3CCN(C)CC3)cc21 | 89.8% (active) |
| CCC(=O)Nc1nc(C)c(Oc2ccccc2)c(=O)[nH]1 | 1.39% (inactive) |
| COc1cccc(-c2nc(N3CCC(C)CC3)c3ccccc3n2)c1O | 53.7% (active) |
| N=c1c2c(-c3ccccc3)c(-c3ccccc3)n(Cc3ccccc3)c2ncn1CCCn1ccnc1 | 91.5% (active) |
| CC1(C)Cc2nc3sc4c(N(CCO)CCO)ncnc4c3cc2CO1 | 2.92% (inactive) |
| CCOC(=O)CCNc1n[nH]c(=O)[nH]c1=O | 4.05% (inactive) |
| Cc1cc(OCCN2CCOCC2)nc2ccccc12 | 10.6% (inactive) |
| COc1cccc(-c2nnc3sc(C4CCCCC4)nn23)c1 | 73.3% (active) |
| COc1ccccc1C(CC(=O)Nc1nccs1)c1ccco1 (stereo unspecified) | 11.7% (inactive) |
| OCCOCCNc1ncnc2c1cnn2-c1ccccc1 | 5.28% (inactive) |
| CCCCc1nc(NCCNC(=O)c2ccco2)c(C#N)c2c1CSC(C)(C)C2 | 56.1% (active) |
| Cc1ccc(Cn2ncc3c(N4CCN(Cc5ccc(Cl)cc5)CC4)ncnc32)cc1 | 53.7% (active) |
| CCCCn1c(O)c(C=NCCCN(C)C)c(=O)[nH]c1=O | -0.32% (inactive) |
| Cc1cccn2c(=O)c3cc(C(=O)NCc4cccnc4)c(=N)n(C)c3nc12 | -1.19% (inactive) |
| Cn1c(=O)c2c(nc(NCc3ccc4c(c3)OCO4)n2Cc2ccc(F)cc2)n(C)c1=O | 74.4% (active) |
| Cn1c(=O)c2c(nc(Oc3ccc4c(c3)OCO4)n2Cc2ccc(Br)cc2)n(C)c1=O | 38% (inactive) |
| Cn1c(=O)n(CCC(=O)O)c2ccccc21 | 1.48% (inactive) |
| N#CC1=C(N)C(C#N)(C#N)[C@H](c2ccncc2)[C@H]2CN(C(=O)OCc3ccccc3)CC=C12 | 57.7% (active) |
| CCOC(=O)c1[nH]c2ccc(Br)cc2c1NC(=O)CNC | 15.7% (inactive) |
| C=CCNc1nc(N2CCOCC2)c(C#N)c2c1CN(C)CC2 | 2.03% (inactive) |
| COCCOC(=O)C1=C(C)NC(C)=C(C(=O)OC(C)C)C1c1cccc([N+](=O)[O-])c1 (stereo unspecified) | 34.4% (inactive) |
| OCCNc1nc(-c2ccccc2)c2ccccc2n1 | -2.09% (inactive) |
| O=C1c2ccccc2C(=O)N1c1ncccn1 | 8.95% (inactive) |
| O=C(NCc1ccco1)c1ccc(=O)oc1 | -3.09% (inactive) |

| SMILES | growth inhibition |
| --- | --- |
| CCCOc1ccccc1C(=O)NCCCC(=O)O | -12.4% (inactive) |
| CC1CN(C2CCN(S(=O)(=O)c3ccc4ccccc4c3)CC2)CC(C)O1 (stereo unspecified) | 8.58% (inactive) |
| O=C1C2ON(c3ccccc3)C(c3ccncc3)C2C(=O)N1c1ccccc1 (stereo unspecified) | -3.79% (inactive) |
| CCOC(=O)C1=C(C)NC(SCC(=O)Nc2nc(C)cs2)=C(C#N)C1c1cccs1 (stereo unspecified) | 86.8% (active) |
| Cn1c(Cn2cnc(Cl)c2Cl)nc2ccccc21 | -4.26% (inactive) |
| N#CC1=C2SCC(O)(c3ccccc3)N2C(=O)CC1c1ccccc1 (stereo unspecified) | 61.5% (active) |
| CCOC(=O)c1cnn2c1[nH]c(=O)c1ccccc12 | 7.89% (inactive) |
| Cc1cccc(OCCN2CSC(=S)N(C)C2)c1 | 51.6% (active) |
| Cc1cc(=O)n2[nH]c(N3C(=O)CCC3=O)nc2n1 | 1.01% (inactive) |
| CCc1ccc(NC(=O)CSC2=C(C#N)C(c3ccco3)C3=C(CCCC3=O)N2)cc1 (stereo unspecified) | 44.8% (inactive) |
| N#Cc1nc(COc2ccc(Cl)cc2)oc1N1CCN(Cc2ccccc2)CC1 | 21.8% (inactive) |
| OCCN1CCN(CCCN2c3ccccc3Sc3ccc(Cl)cc32)CC1 | 90.6% (active) |
| N#Cc1ccc(-c2cccnc2)nc1SCC(=O)Nc1sc2c(c1C#N)CCC2 | 14.6% (inactive) |
| CN(C)c1ccc(C=NCC2(O)CCOC(C)(C)C2)cc1 (stereo unspecified) | -1.1% (inactive) |
| CCOC(=O)C1=C(CSc2nc3c(cc2C#N)CCC3)OC(N)=C(C#N)C1c1ccccc1 (stereo unspecified) | 21% (inactive) |
| O=C(NC1CCCCC1)Nn1c(-c2ccccc2)nc2ccccc2c1=O | 5.81% (inactive) |
| O=C(CNC1C(=O)Nc2ccccc21)Sc1ccccc1 (stereo unspecified) | -5.29% (inactive) |
| Cc1nn(CC(=O)NCCN2CCOCC2)c(=O)c2ccccc12 | 1.62% (inactive) |
| C/C=C/c1ccccc1OCc1ccc(C(=O)O)o1 | 6.28% (inactive) |
| c1ccc2c(c1)CCN(c1ncnc3c1[nH]c1ccccc13)C2 | 77.4% (active) |
| CC1(C)SC2[C@H](NC(=O)C(NC(=O)N3CCNC3=O)c3ccccc3)C(=O)N2C1C(=O)O (stereo partly specified) | 3.08% (inactive) |
| CCOC(=O)CSc1nnc(C)c(=O)[nH]1 | 2.53% (inactive) |
| c1ccc(-c2nnc(OCCN3CCOCC3)c3ccccc23)cc1 | -0.08% (inactive) |
| c1ccc(-c2nnc3n2N=C(c2ccc4c(c2)OCO4)CS3)nc1 | 13.4% (inactive) |
